PubChem BioAssay AID720504 (National Center for Advancing Translational Sciences (NCATS), 2013)
The whole screen tested about 360,000 compounds, of which about 10,000 (2.8%) were called active. Roughly 4% stayed inconclusive and do not appear here. This excerpt belongs to a sample that is enriched for actives. Unmarked numbers belong to inactive results. Calls come from the whole dose curve; as a rule, active = well fitted inhibition curve with a large enough effect; inconclusive = small, poorly fitted or top-dose-only effect; inactive = flat fitted curve, though single readings scatter.

What follows are compounds tested against Serine/threonine-protein kinase PLK1 (Homo sapiens) (UniProt P53350) (assay: qHTS for Inhibitors of PLK1-PDB (polo-like kinase 1 - polo-box domain): Primary Screen). Conditions: Plk1 PBD binding of FITC phosphopeptide, fluorescence polarization.
% is set by controls: 0 for no effect and ±100 for the full control effect; potency is the fitted concentration of half-maximal effect.
Note: nearly all actives have a fitted effect of over 65% in size.
Throughout, for max response, negative = inhibition: series mostly up to about 57 µM.

Serine/threonine-protein kinase PLK1 (Homo sapiens), sequence (P53350 whole entry, looked up, the tested form may be a part): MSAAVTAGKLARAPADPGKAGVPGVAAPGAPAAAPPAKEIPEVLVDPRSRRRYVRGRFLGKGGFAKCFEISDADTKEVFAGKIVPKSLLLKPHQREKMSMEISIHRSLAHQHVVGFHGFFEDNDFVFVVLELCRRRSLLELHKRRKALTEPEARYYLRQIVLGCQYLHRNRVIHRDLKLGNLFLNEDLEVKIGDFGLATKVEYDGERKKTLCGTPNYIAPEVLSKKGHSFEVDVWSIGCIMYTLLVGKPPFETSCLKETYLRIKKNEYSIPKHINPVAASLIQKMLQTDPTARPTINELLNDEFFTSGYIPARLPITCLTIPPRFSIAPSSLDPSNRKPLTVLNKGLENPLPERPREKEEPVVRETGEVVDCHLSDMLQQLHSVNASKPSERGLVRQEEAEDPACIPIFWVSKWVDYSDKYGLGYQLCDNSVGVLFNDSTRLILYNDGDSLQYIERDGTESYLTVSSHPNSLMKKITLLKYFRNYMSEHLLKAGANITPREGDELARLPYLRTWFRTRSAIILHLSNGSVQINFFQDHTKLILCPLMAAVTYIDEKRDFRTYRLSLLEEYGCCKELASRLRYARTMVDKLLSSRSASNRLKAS

Row | Structure (SMILES) | max response, negative = inhibition [%] | Potency
1 | CCCCn1nnnc1C1(C)CCC(=O)N1Cc1ccc(OC)c(OC)c1 (configuration not stated) | -1.18 | –
2 | C[C@H](CO)N1C[C@H](C)[C@@H](CN(C)C(=O)C2CCCCC2)OCc2cnnn2CCCC1=O | -18.4 | –
3 | CCCNC(=O)C1(C)CCN(C(=O)c2ccc(F)cc2Cl)C1 (configuration not stated) | -7.53 | –
4 | CCOc1ccc(-n2c(SCC(N)=O)nnc2-c2ccco2)cc1 | – | 15 µM (active)
5 | CCCCOC(=O)Cn1c(=N)n(CCN(CC)CC)c2ccccc21 | – | 21.2 µM (active)
6 | C[C@H](NC(=O)CC[C@H]1O[C@@H](n2ccc(=O)[nH]c2=O)[C@H](O)[C@@H]1O)c1cccc2ccccc12 | -3.83 | –
7 | CC1CCN(C(=S)NC(=O)c2ccccc2Br)CC1 | -2.34 | –
8 | CN(CC(=O)Nc1ccc(F)cc1)C(=O)c1ccc(-c2ccc(Cl)cc2)o1 | -3.69 | –
9 | COc1ccccc1CNC(=O)c1cc(-c2cc(F)ccc2OC)n[nH]1 | -1.03 | –
10 | COc1ccc(C(=O)CSc2n[nH]c(N)n2)cc1 | – | 26.7 µM (active)
11 | Cc1ccc(C)c(NC(=O)C2CCCN2C(=O)OC(C)(C)C)c1 (configuration not stated) | -4.64 | –
12 | Cc1ccc(N(C(=O)C(F)(F)F)C(C(=O)NC2CCCCC2)c2ccncc2)cc1C (configuration not stated) | – | 11.9 µM (active)
13 | CCc1noc(C)c1C(=O)OCC(=O)c1ccc(NC(=O)CC(C)C)cc1 | -8.24 | –
14 | CCOc1ccc(S(=O)(=O)NCCC(=O)NNC(=O)c2ccc(F)cc2)cc1 | -14.6 | –
15 | O=C(Nc1nnc([C@H]2C[C@H](O)[C@@H](CO)O2)s1)c1cccc(Cl)c1 | -11.4 | –
16 | c1cc(-c2nn[nH]n2)ccc1CN1CCCCC1 | -9.14 | –
17 | CCOc1cc(C)ccc1OCc1nnc(SCC(=O)Nc2cccc(C(=O)O)c2)n1-c1ccccc1 | -7.97 | –
18 | COc1ccc(CCNC(=O)Cn2c(=O)n(CC3CCCO3)c(=O)c3ccccc32)cc1OC (configuration not stated) | -13.3 | –
19 | O=C(C1CCCO1)N1CCN(C(=O)C23CC4CC(CC(C4)C2)C3)CC1 (configuration not stated) | -0.452 | –
20 | COc1ccc(-c2nc3ccc(Br)cn3c2Cc2ccc(C)cc2)cc1OC | -11 | –
21 | Cc1ccc(-n2c(SCC(=O)N/N=C/C=C/c3ccccc3[N+](=O)[O-])nc3ccccc3c2=O)cc1 | 1.55 | –
22 | CCc1ccc(C2C(C#N)=C(N)N(N3CCOCC3)C3=C2C(=O)CC(C)(C)C3)s1 (configuration not stated) | – | 26.7 µM (active)

Row | Structure (SMILES) | max response, negative = inhibition [%] | Potency
23 | CCCCN1CC(N2CCN(Cc3cccc(C)c3)CC2)CS1(=O)=O (configuration not stated) | -2.99 | –
24 | C[C@H]1Cn2cnc(C(=O)N[C@@H](Cc3c[nH]c4ccccc34)C(=O)OC(C)(C)C)c2C(=O)N1 | -0.575 | –
25 | CCOC(=O)C1CCN(C(=O)c2ccc3c(=O)n4nc(Nc5ccccc5CC)sc4nc3c2)CC1 | -1.87 | –
26 | CCN(C(=O)CSc1ncn[nH]1)c1cccc2ccccc12 | -2.53 | –
27 | Cc1cc(NC(=O)CSc2nc(C(C)C)nc3sc4c(c23)CCC(C)C4)no1 (configuration not stated) | -3.46 | –
28 | O=C(NNS(=O)(=O)Cc1ccccc1)c1ccc([N+](=O)[O-])cc1 | -14.2 | –
29 | COc1cccc(NC(=O)C2(C)CCN2Cc2ccccc2Cl)c1 (configuration not stated) | 4.24 | –
30 | CCc1nc2ccc(C(=O)N3CCC(O)(Cc4ccccc4)CC3)cn2c1N(C)C(=O)Cc1ccccc1 | -2.01 | –
31 | COc1ccc(NC2CCCN(C(=O)c3ccccc3-c3ncc[nH]3)C2)cc1 (configuration not stated) | -9.12 | –
32 | Cc1cn([C@H]2C[C@H](O)[C@@H](CNC(=O)[C@H](N)Cc3cccnc3)O2)c(=O)[nH]c1=O | -0.77 | –
33 | C[C@H]1CN([C@@H](C)CO)C(=O)CCCn2cc(nn2)CO[C@@H]1CN(C)S(=O)(=O)c1ccccc1C#N | -15.7 | –
34 | COc1cccc(NC(=O)CCNS(=O)(=O)c2ccc3c(c2)oc(=O)n3C)c1 | -5.8 | –
35 | COC(=O)[C@]12CCCCC=C1N(Cc1ccc(Cl)cc1Cl)C(=O)[C@H](CC(=O)NCc1cccc3ccccc13)C2 | -11 | –
36 | Cn1c(Nc2ccc(F)cc2)nc2cc(-c3ccsc3)sc2c1=O | -9.36 | –
37 | CCn1c(CC(=O)Nc2ccccc2)nnc1SCC(=O)N1CCOCC1 | -0.409 | –
38 | CS(=O)(=O)/C(C#N)=C/c1cccn1S(=O)(=O)c1ccc([N+](=O)[O-])cc1 | -19.8 | –
39 | CC(C)(C)c1nnc(NC(=O)C2c3ccccc3Oc3ccccc32)s1 | – | 2.67 µM (active)
40 | CCn1cc(/C=C(\NC(=O)c2ccc(C)cc2)C(=O)NCCN2CCOCC2)c2ccccc21 | – | 26.7 µM (active)
41 | Clc1ccccc1CSc1nnc(-c2ccco2)c(-c2ccco2)n1 | – | 13.4 µM (active)
42 | CCc1nc2c(OCc3ccc(C(=O)OC)cc3)cccn2c1N(C)C(=O)C(C)C | -10.3 | –
43 | CS(=O)(=O)c1ccc(C(=O)NNC(=O)c2cccs2)cc1 | -0.622 | –
44 | NC(=O)C1(Nc2ccccc2Cl)CCCC1 | -11.6 | –

Row | Structure (SMILES) | max response, negative = inhibition [%] | Potency
45 | Cn1cc(CCC(=O)NC2CC2)c2ccccc21 | -19.7 | –
46 | CCN(CCN(C)C)C(=O)c1ccc2nc(C)c(N(C)C(=O)CCc3ccccc3)n2c1 | 2.39 | –
47 | COC(=O)c1cn(C(=O)c2ccc(Cl)cc2)c2ccccc12 | -5.55 | –
48 | CCc1ccc(OC2(C)CCN(CCOc3ccc(C)cc3)C2)cc1 (configuration not stated) | 0.495 | –
49 | CC1(C(=O)NCc2ccco2)Cc2c(-c3ccc4c(c3)OCO4)ccnc2O1 (configuration not stated) | -5.07 | –
50 | CCOC(=O)Nc1sc(C(=O)N(C)C)c(C)c1C(=O)OCC | -6.39 | –
51 | CCOC(=O)c1cnc(SCC(=O)Nc2cccc(OC)c2)nc1N | -5.18 | –
52 | Cc1cc2c(cc1C)N1C(=O)c3cc4ccccc4cc3NC(=O)C1C(=O)N2 (configuration not stated) | -4.16 | –
53 | O=C(NCc1nnnn1-c1ccc(Cl)cc1)c1ccc2c(c1)OCO2 | -15.4 | –
54 | Cc1onc(C(=O)NN)c1C(=O)N1CCN(C(c2ccccc2)c2ccccc2)CC1 | 1.96 | –
55 | COc1cc(/C=C/C(=O)OCC(=O)NC(=O)NCc2ccccc2)ccc1OCC#N | -6.76 | –
56 | COc1ccc(NC(=O)COC(=O)C2COc3ccccc3O2)cc1 (configuration not stated) | -3.22 | –
57 | Cc1cccc(CN2CCN(C3CN(Cc4ccccc4)S(=O)(=O)C3)CC2)c1 (configuration not stated) | 2.44 | –
58 | CC1(Cc2cccc(C#N)c2)C(=O)Nc2ccc(-c3cccc(C(F)(F)F)c3)cc21 (configuration not stated) | -6.86 | –
59 | CC(C)CCNC(=O)c1[nH]c(C(F)(F)F)nc1-c1ccccc1 | -2.14 | –
60 | CC(=O)Nc1ccc(NC(=O)CSc2nnc(C3CC3)n2-c2ccccc2)cc1 | 7.6 | –
61 | CCNC(=O)C1(C)CCCN(C(=O)c2ccc3ccccc3n2)C1 (configuration not stated) | -13.8 | –
62 | CN(C)CCOC1c2ccccc2-c2ccccc21 | – | 29.9 µM (active)
63 | C=CCn1c(=S)[nH]c2nc3c(cc2c1=O)COC(C)(C)C3 | 1.98 | –
64 | COC(=O)[C@@]12C[C@@H](CC(=O)N3CCC(c4ccccc4)CC3)C(=O)N(Cc3ccccc3)C1=CCC(C)(C)C2 | -1.16 | –
65 | CC(=O)OC(COc1ccc(F)cc1)Cn1cnc2ccccc21 (configuration not stated) | – | 37.7 µM (active)
66 | O=C(CSc1cccc2cccnc12)N/N=C/c1cccnc1 | – | 7.52 µM (active)

Row | Structure (SMILES) | max response, negative = inhibition [%] | Potency
67 | CN1C(=O)/C(=N/OC(=O)c2ccccc2Br)c2ccccc21 | – | 23.8 µM (active)
68 | CCc1c(N=O)c(-c2ccccc2)n(O)[n+]1[O-] | -2.08 | –
69 | CCCn1c(=N)n(CC(=O)c2ccc(Cl)c(Cl)c2)c2ccccc21 | -14 | –
70 | CCNC(=O)C1CCCN(C(=O)c2ccc(OC)cc2OC)CC1 (configuration not stated) | -11.4 | –
71 | COc1ccc(NC(=O)C2Cc3c(-c4ccc(Cl)cc4)ccnc3O2)cc1 (configuration not stated) | 1.68 | –
72 | COc1c(O)ccc2c1CN1CCc3cc4c(cc3C1C2)OCO4 (configuration not stated) | – | 23.8 µM (active)
73 | Cc1cnc(NC(=O)CSc2nnc(-c3ccc(Cl)cc3Cl)n2N)s1 | – | 23.8 µM (active)
74 | Cc1ccc(OCc2nc(C#N)c(N3CCCC3)o2)cc1 | – | 5.32 µM (active)
75 | Cc1cc(N2C(=O)C(=O)/C(=C(/O)c3ccccc3)C2c2cccc(Br)c2)no1 (configuration not stated) | -15 | –
76 | CC(CNC(=O)Cn1cnc2c(OCc3ccccc3)ncnc21)c1ccccc1 (configuration not stated) | -8.63 | –
77 | COCOCCn1cc(CN2CCS(=O)(=O)N(Cc3ccc(-c4ccccc4)cc3)C(CC(C)C)C2=O)nn1 (configuration not stated) | -0.127 | –
78 | O=C(NC(=S)Nc1ccc(NC(=O)c2cccs2)cc1)c1ccc([N+](=O)[O-])cc1 | -4.47 | –
79 | Cc1cccc(NC(=O)c2cc(S(=O)(=O)N3CCC4(CC3)OCCO4)ccc2F)c1 | – | 26.7 µM (active)
80 | COCCCn1c(=O)/c(=C/c2ccccc2OC(C)C)s/c1=C(\C#N)C(=O)Nc1ccc(C(=O)O)cc1 | -29.5 | –
81 | COc1ccccc1N1CC(C(=O)Nc2nnc(SCC(=O)NCC3CCCO3)s2)CC1=O (configuration not stated) | -29 | –
82 | Cc1ccccc1-c1n[nH]c(=S)n1/N=C/c1ccc(-c2ccccc2Br)o1 | -17.2 | –
83 | O=C(Cn1nnc(N2CCCCC2)n1)c1ccc(Cl)c(Cl)c1 | -14.1 | –
84 | O=C(NCc1ccc(F)cc1F)[C@@H]1CCCN1C(=O)[C@@H]1CCCN1C(=O)c1cccc(Cl)c1 | -3.81 | –
85 | CC1(C(=O)Nc2ccc3c(c2)OCCO3)CCN1C(=O)Cc1cc(F)ccc1F (configuration not stated) | 2.25 | –
86 | COC(=O)c1ccc2c(c1)S(=O)(=O)NC2C (configuration not stated) | -7.33 | –
87 | O=C(Nc1ccc(OCCO)cc1)c1csc([C@H]2C[C@H](O)[C@@H](CO)O2)n1 | -5.62 | –
